Assay [1] in a line: qHTS assay to identify small molecule agonists of the peroxisome proliferator-activated receptor delta (PPARd) signaling pathway - cell viability counter screen (AID 743211). Further: nearly all actives have a fitted effect of over 55% in size. Further: potency means the concentration at half of the fitted maximal effect. An outline of the steps:
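Counter screen for cytotoxicity run in parallel with the PPARd reporter screen. Beta-lactamase reporter HEK293H cells exposed to compounds 17 h; ATP-based CellTiter-Glo luminescence quantified viability.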

Assay [2] is described as follows: qHTS assay to identify small molecule antagonists of the peroxisome proliferator-activated receptor delta (PPARd) signaling pathway - cell viability counter screen (AID 743213). Further: nearly all actives have a fitted effect of over 50% in size. An outline of the steps:
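Viability counter-screen, qHTS format: PPARd-bla HEK293H, L165041 300 nM final, 17 h compound exposure at 37 C, CellTiter-Glo luminescence after 30 min RT.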

The nature of assay [3]: qHTS assay to identify small molecule agonists of the farnesoid-X-receptor (FXR) signaling pathway - cell viability counter screen (AID 743218). Further: nearly all actives have a fitted effect of over 45% in size. An outline of the steps: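 Luminescence from CellTiter-Glo, read after 30 min at RT, reports viability of GeneBLAzer FXR-UAS-bla HEK 293T cells treated 16 h with compounds in the wells used for the beta-lactamase reporter.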
A short description of assay [4]: qHTS assay to identify small molecule antagonists of the farnesoid-X-receptor (FXR) signaling pathway - cell viability counter screen (AID 743221; active means well fitted cell-killing curve with a large enough effect in the repeat runs, not every such curve was filed as active; further: nearly all actives have a fitted effect of over 50% in size). A digest of the protocol: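 Multiplexed counter screen: viability of FXR-bla HEK 293T cells under agonist stimulation by chenodeoxycholic acid (50 uM, final) and test compound for 16 h at 37 C, measured by CellTiter-Glo luminescence in the reporter wells.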

Assay [5] has as its target Vitamin D3 receptor (Homo sapiens) (UniProt P11473). The experiment in a line: qHTS assay to identify small molecule agonists of the vitamin D receptor (VDR) signaling pathway (AID 743222; calls by dose curve). An outline of the steps:
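Beta-lactamase reporter readout (LiveBLAzer B/G FRET, 2 h RT) in VDR-bla cells after 16 h compound treatment at 37C, 5% CO2; cells pre-incubated 4 h before pin transfer of DMSO solutions.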

For assay [6] the target is unchanged. Kind of assay: qHTS assay to identify small molecule antagonists of the vitamin D receptor (VDR) signaling pathway (AID 743223; active means well fitted inhibition curve with a large enough effect in the signal ratio in the repeat runs, not every such curve was filed as active; the % refers to the signal ratio). An outline of the steps: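 Cells carrying a VDR-driven beta-lactamase reporter (VDR-bla) were co-treated with compound and 3 nM final 1alpha,25-dihydroxyvitamin D3 for 16 h at 37C; reporter activity was measured as FRET substrate fluorescence after 2 h at room temperature.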

The nature of assay [7]: qHTS assay to identify small molecule antagonists of the vitamin D receptor (VDR) signaling pathway - cell viability counter screen (AID 743225). Further: nearly all actives have a fitted effect of over 50% in size. A digest of the protocol: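 HEK293T VDR-bla; cpd + 1a,25-(OH)2D3 3 nM final, 16 h 37C/5% CO2; B/G FRET substrate 2 h RT; then CellTiter-Glo 30 min RT, luminescence.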
Assay [8] is described as follows: qHTS assay to identify small molecule agonists of the NFkB signaling pathway - cell viability counter screen (AID 1159515; calls by dose curve; further: series mostly up to about 61 µM; nearly all actives have a fitted effect of over 55% in size). An outline of the steps: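 ME-180 NFkB-bla cells, 2,000/well; overnight attach; compound 5 hr, 37 C/5% CO2; LiveBLAzer substrate 1.5 hr RT; then CellTiter-Glo in same wells, 30 min RT, luminescence read.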
The nature of assay [9]: qHTS assay to identify small molecule agonists of the endoplasmic reticulum stress response signaling pathway (AID 1159516; active means well fitted activation curve with a large enough effect in the signal ratio in the repeat runs, not every such curve was filed as active; the % refers to the signal ratio). An outline of the steps: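 HeLa ESRE-bla reporter line; cpd 5 h, 37 C/5% CO2; LiveBLAzer B/G FRET substrate 2 h RT; ex 405, em 460/530 nm.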
A short description of assay [10]: qHTS assay to identify small molecule agonists of the endoplasmic reticulum stress response signaling pathway - cell viability counter screen (AID 1159517; calls by dose curve;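 further: HeLa cells carrying an ER stress response element beta-lactamase reporter; series mostly up to about 61 µM; nearly all actives have a fitted effect of over 50% in size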). A digest of the protocol:
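Steps: seed 1,500 ESRE-bla HeLa cells per well; incubate overnight at 37 C, 5% CO2; add compounds in DMSO for 5 hr; run FRET substrate 2 hr RT; add CellTiter-Glo, wait 30 min, read luminescence.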

Assay [11] is described as follows: qHTS assay to identify small molecule antagonists of the retinoid-related orphan receptor gamma (ROR-gamma) signaling pathway - cell viability counter screen (AID 1159520). Further: nearly all actives have a fitted effect of over 50% in size. Further: potency means the concentration at half of the fitted maximal effect. A digest of the protocol: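 Tet-on ROR gamma CHO cells were given compounds for 2 hr, then doxycycline hyclate at 1 uM final, and incubated 16 hr at 37 C. Viability was measured as ATP content by CellTiter-Glo luminescence.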

Assay [12] has as its target Nuclear receptor ROR-gamma (Homo sapiens) (UniProt P51449). The experiment in a line: qHTS assay to identify small molecule antagonists of the retinoid-related orphan receptor gamma (ROR-gamma) signaling pathway (AID 1159521; further: nearly all actives have a fitted effect of over 50% in size; further: potency means the concentration at half of the fitted maximal effect). A digest of the protocol:
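Cells were plated, rested 4 h at 37 C, exposed to compounds for 2 h, then given 1 uM final doxycycline hyclate to induce RORγ expression. After 16 h, ONE-Glo luminescence from the ROR response element reporter was measured.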

A short description of assay [13]: qHTS assay to identify small molecule agonists of the AP-1 signaling pathway - cell viability counter screen (AID 1159525; calls by dose curve; further: nearly all actives have a fitted effect of over 55% in size). A digest of the protocol: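 Same-well cytotoxicity counter screen of the Tox21 10K library in ME-180 cells. The readout is ATP-dependent luminescence after 5 h compound treatment. Data are normalised to DMSO and tetra n-octyl ammonium bromide controls.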

The target of assay [14] is Peroxisome proliferator-activated receptor delta (Homo sapiens) (UniProt Q03181). Kind of assay: qHTS assay to identify small molecule agonists of the peroxisome proliferator-activated receptor delta (PPARd) signaling pathway (AID 743212; calls by dose curve). An outline of the steps:
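Read-out: beta-lactamase FRET fluorescence after 2 h room-temperature incubation with LiveBLAzer B/G substrate. Cells were HEK293H carrying a UAS-bla reporter for PPARd, treated at 37 C with DMSO-dissolved compounds.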

For assay [15] the target is unchanged. Kind of assay: qHTS assay to identify small molecule antagonists of the peroxisome proliferator-activated receptor delta (PPARd) signaling pathway (AID 743215; active means well fitted inhibition curve with a large enough effect in the signal ratio in the repeat runs, not every such curve was filed as active; the % refers to the signal ratio;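 further: cells stimulated with agonist L165041 at 300 nM final during compound exposure; series mostly up to about 62 µM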). A digest of the protocol:
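HEK293H GeneBLAzer PPARd UAS-bla reporter cells; cpd + L165041 300 nM final, 17 h 37 C; LiveBLAzer B/G FRET substrate 2 h RT; fluorescence intensity read-out. Antagonist mode.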

A short description of assay [16]: qHTS assay to identify small molecule agonists of the vitamin D receptor (VDR) signaling pathway - cell viability counter screen (AID 743224). A digest of the protocol:
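Cytotoxicity counter screen: VDR-bla cells, 16 h compound exposure at 37C, 5% CO2; CellTiter-Glo luminescence, 30 min RT, same wells as bla read.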

A short description of assay [17]: qHTS assay to identify small molecule agonists of the AP-1 signaling pathway (AID 1159526; calls by dose curve).
Assay [18] has as its target Bile acid receptor (Homo sapiens) (UniProt Q96RI1). Kind of assay: qHTS assay to identify small molecule agonists of the farnesoid-X-receptor (FXR) signaling pathway (AID 743220; active means well fitted activation curve with a large enough effect in the signal ratio in the repeat runs, not every such curve was filed as active; the % refers to the signal ratio). An outline of the steps:
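FXR-UAS-bla HEK 293T cells carrying a UAS-driven beta-lactamase reporter were plated for 5 h at 37C/5% CO2, then exposed to DMSO-dissolved Tox21 10K compounds for 16 h at 37C. A LiveBLAzer B/G FRET substrate was loaded for 2 h at room temperature before fluorescence reading.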

Assay [19] shares this target. Kind of assay: qHTS assay to identify small molecule antagonists of the farnesoid-X-receptor (FXR) signaling pathway (AID 743217; active means well fitted inhibition curve with a large enough effect in the signal ratio in the repeat runs, not every such curve was filed as active; the % refers to the signal ratio). A digest of the protocol:
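Read-out: beta-lactamase FRET fluorescence (LiveBLAzer B/G substrate, 2 h, room temperature) in GeneBLAzer FXR-UAS-bla HEK 293T cells. Compounds were co-dosed with 50 uM chenodeoxycholic acid (final) and incubated 16 h at 37 °C.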

Results filed as inconclusive are left out. Unmarked numbers belong to inactive results. Activity calls are given as the source filed them. Unless noted, the call rests on the fitted dose curve; in most records, active means well fitted curve in the direction sought with a large enough effect in the repeat runs; inconclusive means weak or mixed curves; inactive means no such curve, though single readings can be large; an effect the other way counts as inactive or inconclusive.

Peroxisome proliferator-activated receptor delta (Homo sapiens), sequence (Q03181 whole entry, looked up): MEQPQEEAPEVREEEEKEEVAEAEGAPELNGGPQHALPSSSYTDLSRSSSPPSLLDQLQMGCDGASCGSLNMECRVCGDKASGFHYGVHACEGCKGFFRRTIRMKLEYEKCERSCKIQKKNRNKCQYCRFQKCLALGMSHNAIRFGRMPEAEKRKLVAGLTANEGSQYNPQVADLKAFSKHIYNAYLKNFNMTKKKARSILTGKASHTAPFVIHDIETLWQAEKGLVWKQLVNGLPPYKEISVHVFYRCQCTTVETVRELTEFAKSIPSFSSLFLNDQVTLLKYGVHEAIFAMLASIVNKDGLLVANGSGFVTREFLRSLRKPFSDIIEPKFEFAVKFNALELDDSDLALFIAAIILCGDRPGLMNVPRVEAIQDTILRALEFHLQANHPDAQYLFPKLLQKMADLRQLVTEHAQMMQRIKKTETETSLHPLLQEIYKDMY
Vitamin D3 receptor (Homo sapiens), sequence (P11473 whole entry, looked up): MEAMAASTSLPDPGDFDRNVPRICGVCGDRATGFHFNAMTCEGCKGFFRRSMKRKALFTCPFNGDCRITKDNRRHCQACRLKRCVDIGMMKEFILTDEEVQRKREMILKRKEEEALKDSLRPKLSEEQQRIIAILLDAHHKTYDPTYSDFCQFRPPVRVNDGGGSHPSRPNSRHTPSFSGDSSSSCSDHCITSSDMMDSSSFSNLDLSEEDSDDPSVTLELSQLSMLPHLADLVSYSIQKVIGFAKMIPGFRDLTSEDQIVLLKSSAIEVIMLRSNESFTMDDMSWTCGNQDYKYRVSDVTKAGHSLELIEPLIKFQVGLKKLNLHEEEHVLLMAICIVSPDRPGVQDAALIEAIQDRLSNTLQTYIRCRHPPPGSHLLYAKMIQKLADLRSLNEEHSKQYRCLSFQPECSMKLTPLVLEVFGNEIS
Bile acid receptor (Homo sapiens), sequence (Q96RI1 whole entry, looked up): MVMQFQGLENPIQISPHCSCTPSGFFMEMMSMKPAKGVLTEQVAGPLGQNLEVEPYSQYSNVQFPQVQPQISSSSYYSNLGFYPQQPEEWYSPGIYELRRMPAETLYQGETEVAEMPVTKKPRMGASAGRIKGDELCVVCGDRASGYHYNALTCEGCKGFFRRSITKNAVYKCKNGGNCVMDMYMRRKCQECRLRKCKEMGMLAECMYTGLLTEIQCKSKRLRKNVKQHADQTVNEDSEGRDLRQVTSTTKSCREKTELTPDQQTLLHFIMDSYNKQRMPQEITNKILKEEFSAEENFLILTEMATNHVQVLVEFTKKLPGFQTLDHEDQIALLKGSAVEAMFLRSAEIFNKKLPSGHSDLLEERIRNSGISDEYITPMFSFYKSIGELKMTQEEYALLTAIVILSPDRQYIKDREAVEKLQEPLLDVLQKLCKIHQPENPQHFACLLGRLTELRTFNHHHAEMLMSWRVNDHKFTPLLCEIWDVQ

Regarding `CC(C)NCC(O)c1cc(O)cc(O)c1` (stereo unspecified), the Potency result in assay [1], in [2], in assay [3], in assay [4], in [6] and in assay [7] was “inactive” throughout. Further, the Potency entry in assay [8], in assay [9], in [11], in assay [12] and in [13] was “inactive” in each case. For the same molecule, the molecule was classed as inactive in assay [5] and in assay [10].
Consider `Cc1cccc(OCCOc2cccc(C)c2)c1`, for which the Potency result in assay [1], in assay [3], in assay [4], in assay [16], in [8] and in [9] was “inactive” in each case. Also, the Potency result in [12], in [13] and in assay [17] was “inactive” in each case. For the same molecule, the molecule was classed as inactive in assay [14], in [15] and in [10].
As for `Nc1ccc(C(=O)Nc2ccccc2N)cc1`, the Potency entry in assay [1], in [4], in [6], in assay [16], in assay [7] and in assay [8] was “inactive” throughout. The Potency result in assay [9], in assay [11], in assay [13] and in assay [17] was “inactive” each time. The call in [14] and in assay [10] was inactive.
With `Cc1cc(CC(=O)O)c(C)n1-c1ccc(Cl)cc1`, the Potency result in assay [1], in assay [2], in assay [3], in assay [4], in assay [6] and in [16] was “inactive” each time. The Potency result in assay [7], in assay [8], in [9], in assay [11], in assay [12] and in assay [13] was “inactive” throughout. In addition, the call in assay [18], in assay [5] and in [10] was inactive.
Take `CCN(CC)CCc1nc(-c2ccccc2)no1`: the Potency entry in [1], in assay [3], in [4], in assay [16], in assay [7] and in [8] was “inactive” in each case. The Potency result in assay [9], in assay [12], in assay [13] and in [17] was “inactive” throughout. Also, the molecule was called inactive in assay [14], in [15] and in [10].
For `C=CC(=O)OCC(C)OCC(C)OCC(C)OC(=O)C=C` (stereo unspecified), the Potency in assay [1] was 49 µM (active); in assay [11], 21.7 µM (active); in [12], 30.6 µM (active). In addition, the Potency entry in [4], in assay [8], in assay [9] and in [13] was “inactive” in each case. Further, in assay [10], the molecule was called inactive.
For `Cn1sccc1=O`, the Potency result in assay [1], in assay [3], in assay [4], in [6], in [7] and in assay [8] was “inactive” each time. Further, the Potency result in assay [9] and in [13] was “inactive” each time. In addition, the outcome in assay [14], in [15] and in [10] was inactive. Also, the values for the Potency in [11] and in assay [12] were 61.1 µM (active) and 30.6 µM (active), respectively.
As for `CCN1CCC[C@H]1CNC(=O)c1c(OC)ccc(Br)c1OC`, the Potency result in [1], in assay [2], in assay [3], in assay [4], in assay [16] and in assay [7] was “inactive” each time. Moreover, the Potency entry in assay [8], in [9], in assay [12], in assay [13] and in assay [17] was “inactive” in each case. For the same molecule, the molecule was classed as inactive in assay [14], in assay [15], in assay [19], in [18], in assay [5] and in assay [10].
For the molecule `CN1CCC(OC(c2ccccc2)c2ccccc2)CC1`, the Potency result in assay [1], in [3], in [4], in assay [16], in [7] and in assay [8] was “inactive” each time. For the same molecule, the Potency entry in assay [11], in assay [12], in assay [13] and in assay [17] was “inactive” each time. Also, the molecule was classed as inactive in assay [14], in assay [18], in [5] and in assay [10].
For `CC1(C)CCC(C)(C)c2cc(NC(=O)c3ccc(C(=O)O)cc3)ccc21`, the Potency entry in assay [1], in [3], in assay [4], in assay [6], in assay [16] and in [7] was “inactive” each time. Moreover, the Potency result in assay [8], in assay [11] and in assay [13] was “inactive” throughout. The molecule was classed as inactive in assay [14], in [15], in [5] and in assay [10]. Besides, the Potency in assay [12] is 26.6 µM (active).

The record behind these values is PubChem BioAssay (Tox21).
